In experiment [1] the target is Glucocorticoid receptor (Homo sapiens) (UniProt P04150). Description: ATG_GR_TRANS: Attagene TRANS-FACTORIAL HepG2 Assay for human Glucocorticoid Receptor (GR) (AID 2282978).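 Also: activators score as hits since higher reporter transcript over DMSO is fitted.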 To be noted: HepG2 Attagene TRANS GR reporter, mRNA transcription. The method in brief:
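HepG2 cells transiently transfected with GAL4-UAS reporter units and exogenous GR-Gal4 chimera, dosed 24 h. Reporter mRNA by RT-PCR, FAM labeling, HpaI digest and capillary electrophoresis; gain-of-signal fit versus DMSO.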

Experiment [2] concerns the target Oxysterols receptor LXR-alpha (Homo sapiens) (UniProt Q13133). Description: ATG_LXRa_TRANS: Attagene TRANS-FACTORIAL HepG2 Assay for human Liver X Receptor alpha (LXRa) (AID 2282980). To be noted: HepG2 Attagene TRANS reporter, LXRa transactivation. In a few lines: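 Chemical-induced reporter mRNA measured by RT-PCR with fluorescent labelling and capillary electrophoresis after 24 h dosing of transiently transfected HepG2 cells expressing exogenous NR-Gal4 chimeras; increases scored against DMSO baseline.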

Experiment [3] addresses Oxysterols receptor LXR-beta (Homo sapiens) (UniProt P55055). Description: ATG_LXRb_TRANS: Attagene TRANS-FACTORIAL HepG2 Assay for human Liver X Receptor beta (LXRb) (AID 2282981). As to conditions: HepG2 Attagene TRANS GAL4-LXRb reporter, mRNA. The method in brief: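 Gain-of-signal mRNA reporter endpoint, DMSO as negative control. Transiently transfected HepG2 cells carrying the NR-Gal4 chimera and GAL4-UAS reporter units were treated 24 h; transcripts quantified by RT-PCR and capillary electrophoresis fluorescence.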

Experiment [4] is described as follows: ATG_M_06_TRANS: Attagene TRANS-FACTORIAL HepG2 Assay for M06 Transcription Factor (Internal Marker) (AID 2282983).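 As to AC50: potency for rise in reporter mRNA above DMSO baseline.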 As to conditions: HepG2 Attagene TRANS M06 internal marker reporter. In a few lines:
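Cells: HepG2, transient multi-reporter transfection. Exposure: 24 h. Detection: RT-PCR, 6-FAM labelling, HpaI digestion (2 h, 37 °C), capillary electrophoresis. Baseline: DMSO.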

The target of experiment [5] is Transcriptional activator Myb (Homo sapiens) (UniProt P10242). Description: ATG_Myb_CIS: Attagene CIS-FACTORIAL HepG2 Assay for human Myeloblastosis (Myb) Proto-Oncogene Transcription Factor (AID 2282986; active = hit-call score of the fitted dose curve at least 0.9, where 1 is the maximum; inactive = score below 0.9). As to conditions: HepG2 Attagene CIS-FACTORIAL Myb reporter transcription; actives raise or lower the signal. In a few lines: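 Transiently transfected HepG2 cells carrying a multiplexed cis-promoter reporter set report endogenous Myb activity after 24 h compound exposure. Reporter mRNA is read by RT-PCR with capillary electrophoresis of fluorescent products, fitted bidirectionally against DMSO.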

The target of experiment [6] is Nuclear respiratory factor 1 (Homo sapiens) (UniProt Q16656). Description: ATG_NRF1_CIS: Attagene CIS-FACTORIAL HepG2 Assay for human Nuclear Respiratory Factor 1 (NRF1) Orphan Gene (AID 2282987; active = hit-call score of the fitted dose curve at least 0.9, where 1 is the maximum; inactive = score below 0.9). As to conditions: HepG2 NRF1 cis-element reporter, Attagene multiplex; actives raise or lower the signal. In a few lines: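 HepG2 cells transiently transfected with multiple cis-regulated reporter units, exposed 24 h. Reporter mRNAs measured by RT-PCR, fluorescent labelling, HpaI digestion and capillary electrophoresis; bidirectional fitting against DMSO.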

The nature of experiment [7]: ATG_NFI_CIS: Attagene CIS-FACTORIAL HepG2 Assay for human Nuclear Factor I (NFI) (AID 2282989; active = hit-call score of the fitted dose curve at least 0.9, where 1 is the maximum; inactive = score below 0.9). To be noted: HepG2 cis-regulatory reporter, NFI response element transcription; actives raise or lower the signal. In a few lines:
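After transient transfection of HepG2 with cis-promoter reporter constructs and 24 h dosing, RNA is reverse-transcribed, amplified, 6-FAM end-labelled and HpaI-digested before capillary analysis. Bidirectional curve fitting against DMSO.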

Experiment [8] addresses Bile acid receptor (Homo sapiens) (UniProt Q96RI1). Nature of the experiment: ATG_FXR_TRANS: Attagene TRANS-FACTORIAL HepG2 Assay for Farnesoid X Receptor (FXR) (AID 2282979).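 Also: hits raise reporter mRNA above DMSO so AC50 marks FXR activation.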 As to conditions: HepG2 Attagene TRANS FXR-GAL4 reporter transcription. The method in brief: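 Reporter transcripts from transfected HepG2 cells were measured 24 h after dosing, using RT-PCR with capillary electrophoresis of 6-FAM-labelled fragments. The read-out reflects activity of exogenous FXR-Gal4 chimera on GAL4-UAS units, with induction relative to DMSO.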

Experiment [9] is described as follows: ATG_M_32_TRANS: Attagene TRANS-FACTORIAL HepG2 Assay for M32 Transcription Factor (Internal Marker) (AID 2282984).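 Also: transcript level of a background control reporter unit measured by RT-PCR and capillary electrophoresis.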 As to conditions: HepG2 Attagene TRANS M32 internal marker reporter. In a few lines:
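Capillary electrophoresis of 6-FAM-labelled reporter fragments gives the signal; data fitted for gain over DMSO negative control. Source: HepG2 cells bearing transient multiple reporter transcription units, 24 h exposure.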

Experiment [10] has as its target Nuclear receptor subfamily 4 group A member 2 (Homo sapiens) (UniProt P43354). Description: ATG_NURR1_TRANS: Attagene TRANS-FACTORIAL HepG2 Assay for human Nuclear Receptor Related Protein 1 (NURR1) (AID 2282985). To be noted: HepG2 Attagene TRANS reporter, mRNA readout. In a few lines: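 HepG2 / transient MRTU transfection / 24 h compound exposure / RT-PCR + CE fluorescence of reporter mRNA / gain-of-signal vs DMSO.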

Inconclusive results are not listed. Calls of active or inactive are those of the source. The calls were made as follows, unless noted: active = hit-call score of the fitted dose curve at least 0.9, where 1 is the maximum; inconclusive = response in the unintended direction; inactive = score below 0.9.

Chain of Nuclear receptor subfamily 4 group A member 2 (Homo sapiens) (P43354 whole entry, looked up): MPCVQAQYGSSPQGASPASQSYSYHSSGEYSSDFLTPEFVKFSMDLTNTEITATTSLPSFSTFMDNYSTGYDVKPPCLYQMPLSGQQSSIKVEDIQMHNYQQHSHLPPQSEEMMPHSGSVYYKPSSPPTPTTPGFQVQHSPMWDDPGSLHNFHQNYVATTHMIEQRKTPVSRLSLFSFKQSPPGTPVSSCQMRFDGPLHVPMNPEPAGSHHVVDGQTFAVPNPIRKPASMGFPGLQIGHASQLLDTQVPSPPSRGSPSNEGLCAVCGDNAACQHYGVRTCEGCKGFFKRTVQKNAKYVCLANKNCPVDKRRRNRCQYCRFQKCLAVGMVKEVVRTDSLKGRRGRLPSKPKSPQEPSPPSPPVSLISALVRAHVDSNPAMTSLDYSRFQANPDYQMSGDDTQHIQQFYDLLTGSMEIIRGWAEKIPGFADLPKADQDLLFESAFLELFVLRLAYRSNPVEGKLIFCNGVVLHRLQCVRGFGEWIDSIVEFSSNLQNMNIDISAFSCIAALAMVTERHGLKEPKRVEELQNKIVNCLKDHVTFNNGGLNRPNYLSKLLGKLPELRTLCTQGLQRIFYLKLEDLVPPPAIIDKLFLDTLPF
Chain of Oxysterols receptor LXR-alpha (Homo sapiens) (Q13133 whole entry, looked up, the tested form may be a part): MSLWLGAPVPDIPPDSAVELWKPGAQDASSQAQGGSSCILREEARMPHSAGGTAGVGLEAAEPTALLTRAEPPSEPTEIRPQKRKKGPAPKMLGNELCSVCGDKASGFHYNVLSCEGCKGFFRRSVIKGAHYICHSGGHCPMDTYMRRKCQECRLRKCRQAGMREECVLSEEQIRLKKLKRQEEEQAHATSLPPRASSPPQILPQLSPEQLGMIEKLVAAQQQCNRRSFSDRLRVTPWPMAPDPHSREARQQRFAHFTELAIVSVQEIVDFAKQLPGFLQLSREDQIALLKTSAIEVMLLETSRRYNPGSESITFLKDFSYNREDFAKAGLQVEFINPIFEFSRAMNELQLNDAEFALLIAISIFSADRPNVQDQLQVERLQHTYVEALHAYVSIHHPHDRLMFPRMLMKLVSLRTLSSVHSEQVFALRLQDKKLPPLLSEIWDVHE
Chain of Bile acid receptor (Homo sapiens) (Q96RI1 whole entry, looked up, the tested form may be a part): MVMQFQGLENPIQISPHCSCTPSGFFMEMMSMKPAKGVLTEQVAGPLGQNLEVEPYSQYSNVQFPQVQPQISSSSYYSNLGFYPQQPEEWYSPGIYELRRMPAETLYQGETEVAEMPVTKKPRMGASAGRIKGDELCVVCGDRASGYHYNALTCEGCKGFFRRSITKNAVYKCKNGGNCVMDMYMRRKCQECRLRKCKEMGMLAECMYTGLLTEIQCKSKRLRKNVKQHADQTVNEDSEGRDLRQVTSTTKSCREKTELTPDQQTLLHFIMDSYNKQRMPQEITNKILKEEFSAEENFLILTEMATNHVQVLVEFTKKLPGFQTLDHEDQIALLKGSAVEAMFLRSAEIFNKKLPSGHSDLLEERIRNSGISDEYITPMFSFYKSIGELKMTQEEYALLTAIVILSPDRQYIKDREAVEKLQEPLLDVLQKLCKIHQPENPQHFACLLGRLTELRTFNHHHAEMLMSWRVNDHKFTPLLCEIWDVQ
Chain of Glucocorticoid receptor (Homo sapiens) (P04150 whole entry, looked up, the tested form may be a part): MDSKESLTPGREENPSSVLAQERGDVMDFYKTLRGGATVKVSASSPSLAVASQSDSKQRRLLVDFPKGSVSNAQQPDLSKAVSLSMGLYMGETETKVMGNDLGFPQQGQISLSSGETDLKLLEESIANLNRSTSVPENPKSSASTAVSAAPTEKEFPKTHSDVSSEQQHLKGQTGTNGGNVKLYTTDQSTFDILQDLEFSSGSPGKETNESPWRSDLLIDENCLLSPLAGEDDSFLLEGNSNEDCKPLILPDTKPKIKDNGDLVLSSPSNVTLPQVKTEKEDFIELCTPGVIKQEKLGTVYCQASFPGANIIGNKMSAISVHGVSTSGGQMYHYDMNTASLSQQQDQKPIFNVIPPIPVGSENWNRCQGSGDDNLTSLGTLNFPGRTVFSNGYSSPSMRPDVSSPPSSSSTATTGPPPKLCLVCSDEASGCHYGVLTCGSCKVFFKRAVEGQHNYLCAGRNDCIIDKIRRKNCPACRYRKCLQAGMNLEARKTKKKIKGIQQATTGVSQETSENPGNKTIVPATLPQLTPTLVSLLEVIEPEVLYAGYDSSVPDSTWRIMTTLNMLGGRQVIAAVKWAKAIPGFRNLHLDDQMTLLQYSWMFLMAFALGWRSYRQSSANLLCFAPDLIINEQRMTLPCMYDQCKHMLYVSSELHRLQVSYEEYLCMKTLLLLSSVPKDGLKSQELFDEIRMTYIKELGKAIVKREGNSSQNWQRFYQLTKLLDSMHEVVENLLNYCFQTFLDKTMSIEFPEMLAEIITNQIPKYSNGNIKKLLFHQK
Chain of Transcriptional activator Myb (Homo sapiens) (P10242 whole entry, looked up): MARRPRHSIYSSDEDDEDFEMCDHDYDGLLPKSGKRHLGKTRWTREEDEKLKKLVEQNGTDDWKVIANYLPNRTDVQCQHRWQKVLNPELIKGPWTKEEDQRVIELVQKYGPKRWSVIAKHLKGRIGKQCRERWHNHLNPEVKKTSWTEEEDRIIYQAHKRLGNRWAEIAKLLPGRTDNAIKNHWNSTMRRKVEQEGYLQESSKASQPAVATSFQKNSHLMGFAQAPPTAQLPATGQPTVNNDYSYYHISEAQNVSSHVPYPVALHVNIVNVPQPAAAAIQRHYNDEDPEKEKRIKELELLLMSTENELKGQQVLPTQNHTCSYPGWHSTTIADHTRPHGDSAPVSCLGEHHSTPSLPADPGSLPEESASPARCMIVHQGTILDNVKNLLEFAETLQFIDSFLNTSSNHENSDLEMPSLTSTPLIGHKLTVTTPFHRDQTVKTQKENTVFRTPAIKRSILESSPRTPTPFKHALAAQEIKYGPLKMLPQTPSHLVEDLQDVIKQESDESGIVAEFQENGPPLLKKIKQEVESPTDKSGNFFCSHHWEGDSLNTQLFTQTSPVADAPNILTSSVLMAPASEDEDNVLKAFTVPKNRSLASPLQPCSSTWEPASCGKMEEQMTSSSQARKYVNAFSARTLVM
Chain of Nuclear respiratory factor 1 (Homo sapiens) (Q16656 whole entry, looked up): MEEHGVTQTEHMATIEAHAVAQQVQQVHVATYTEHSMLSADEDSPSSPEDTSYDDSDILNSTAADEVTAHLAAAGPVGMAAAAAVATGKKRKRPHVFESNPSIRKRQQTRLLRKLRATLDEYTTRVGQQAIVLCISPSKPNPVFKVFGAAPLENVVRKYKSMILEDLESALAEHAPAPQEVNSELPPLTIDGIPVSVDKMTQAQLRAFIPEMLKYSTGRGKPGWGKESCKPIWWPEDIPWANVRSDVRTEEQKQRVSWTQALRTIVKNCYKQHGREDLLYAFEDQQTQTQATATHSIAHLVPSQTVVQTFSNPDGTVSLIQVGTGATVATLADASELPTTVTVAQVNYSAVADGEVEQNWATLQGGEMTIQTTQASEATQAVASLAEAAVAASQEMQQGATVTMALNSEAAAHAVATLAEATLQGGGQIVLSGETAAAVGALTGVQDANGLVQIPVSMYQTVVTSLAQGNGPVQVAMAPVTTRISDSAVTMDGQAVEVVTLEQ
Chain of Oxysterols receptor LXR-beta (Homo sapiens) (P55055 whole entry, looked up, the tested form may be a part): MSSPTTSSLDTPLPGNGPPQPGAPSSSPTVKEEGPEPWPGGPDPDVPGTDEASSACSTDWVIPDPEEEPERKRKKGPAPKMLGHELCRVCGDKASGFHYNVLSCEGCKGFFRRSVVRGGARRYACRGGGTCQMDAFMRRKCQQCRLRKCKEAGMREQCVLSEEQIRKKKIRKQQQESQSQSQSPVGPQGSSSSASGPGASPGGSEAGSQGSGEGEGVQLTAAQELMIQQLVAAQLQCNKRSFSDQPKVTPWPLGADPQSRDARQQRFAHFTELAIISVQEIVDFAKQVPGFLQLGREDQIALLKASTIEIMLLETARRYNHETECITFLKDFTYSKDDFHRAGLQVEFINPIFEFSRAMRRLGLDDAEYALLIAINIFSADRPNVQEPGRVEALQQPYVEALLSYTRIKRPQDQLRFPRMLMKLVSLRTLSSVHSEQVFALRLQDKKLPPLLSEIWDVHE

In the case of `Cn1cnc([N+](=O)[O-])c1Sc1ncnc2nc[nH]c12`, the molecule was called inactive in [1], in [2], in experiment [3], in experiment [4], in experiment [5] and in experiment [6]. Further, the call in experiment [7] was inactive.
As to `CCOC(=O)c1ccc(C2CCC(NC[C@H](O)COc3ccc(O)c(NS(C)(=O)=O)c3)CC2)cc1` (stereo partly specified), the outcome in experiment [1], in experiment [9], in experiment [6] and in experiment [7] was inactive. In addition, the AC50 in [8] was 33 µM (active); in experiment [4], 62.3 µM (active); in experiment [5], 55.5 µM (active).
Turning to `COCCOCCOCCOC`, the result in experiment [1], in [2], in [4], in experiment [9], in [10] and in [5] was inactive. For the same molecule, the result in experiment [6] and in experiment [7] was inactive.
For `CC(C)=CCC/C(C)=C\CO`, the outcome in experiment [1], in [8], in [3], in [4], in experiment [9] and in experiment [10] was inactive. Moreover, the call in [5], in [6] and in [7] was inactive.
With `COc1ccc(/C=C/S(=O)(=O)NC(=O)c2ccc(C)cc2Cl)cc1`, the call in experiment [1], in [2], in [3], in experiment [9], in experiment [5] and in [6] was inactive. In experiment [7], the outcome was inactive.
Take `CN(C)c1ccc(N=NS(=O)(=O)O)cc1`: the outcome in experiment [1], in experiment [2], in experiment [3], in experiment [4], in experiment [5] and in experiment [6] was inactive. The molecule was called inactive in experiment [7].
For the molecule `CC/C(=C\C(=N/O)C(N)=O)C(C)[N+](=O)[O-]` (stereo unspecified), the molecule was classed as inactive in experiment [1], in experiment [2], in experiment [9], in experiment [6] and in [7].
As for `Cn1c(=O)cc(Oc2ccc(F)cc2F)c2cnc(NCC(C)(C)O)nc21`, the molecule was classed as inactive in experiment [1], in [8], in experiment [2], in [3], in experiment [4] and in [9]. In addition, the AC50 in [6] was 51.6 µM (active); in experiment [7] it was 9.46 µM (active).
Regarding `C1=CCCC=CCCC=CCC1`, the call in experiment [1], in experiment [8], in experiment [4], in [6] and in [7] was inactive.
In the case of `CCOc1cccc(-n2cc(C(=O)N3CCN(c4cc(C(=O)O)c5ccccc5c4)CC3)nc2-c2ccc(C)cc2)c1`, the molecule was called inactive in experiment [1], in [8], in experiment [4], in [9] and in [7]. The AC50 in experiment [10] was 45 µM (active); in experiment [6], 22.7 µM (active).
For the molecule `CNCc1ccc(NC(=O)c2c[nH]c3c2C(=O)CCC3)cc1`, the outcome in [1], in experiment [2], in experiment [3], in experiment [4], in experiment [9] and in experiment [10] was inactive. Also, the result in experiment [6] and in experiment [7] was inactive.
As for `O=c1n(CC2CO2)c(=O)n(CC2CO2)c(=O)n1CC1CO1` (stereo unspecified), the call in experiment [2], in experiment [3], in experiment [4], in experiment [10] and in [6] was inactive. Besides, in [7], the AC50 was 47 µM (active).
In the case of `C1N2CN3CN1CN(C2)C3`, the call in experiment [2], in experiment [3], in experiment [4], in [10], in experiment [6] and in experiment [7] was inactive.
For `Fc1ccccc1[C@@H](F)COC1CCC(Nc2ncnc3[nH]ncc23)CC1` (stereo partly specified), the AC50 in [8] was 25.6 µM (active); in experiment [6], 9.56 µM (active). Moreover, the outcome in [9], in experiment [10], in experiment [5] and in [7] was inactive.
Regarding `CCOCCO`, the result in experiment [1], in [4], in [6] and in [7] was inactive.
In the case of `CC1=CC(=O)CC(C)(C)C1`, the result in experiment [1], in experiment [4], in experiment [6] and in experiment [7] was inactive.
Consider `O=C1CCCCCN1`, for which the result in experiment [8], in experiment [2], in [3], in [4], in [10] and in [5] was inactive. Further, the outcome in experiment [6] and in [7] was inactive.
On to `CCCC(=O)OCC`, for which the molecule was called inactive in [1], in experiment [10], in experiment [6] and in experiment [7].
For `CC1(C)C(=O)N(Br)C(=O)N1Br`, the result in experiment [8], in experiment [4], in experiment [10], in experiment [5], in [6] and in experiment [7] was inactive.
On to `CCC(C)(C)C(=O)O[C@H]1C[C@@H](C)C=C2C=C[C@H](C)[C@H](CC[C@@H]3C[C@@H](O)CC(=O)O3)[C@H]21`, for which the molecule was classed as inactive in experiment [1], in [2], in experiment [5], in [6] and in [7].
Turning to `CC(C)=CCC/C(C)=C/CO`, the molecule was called inactive in experiment [1], in [4], in [6] and in experiment [7].

Usually AC50 stands for the concentration at which the activity in the assay is half-maximal.

Source of the values: PubChem BioAssay (EPA / NIEHS).
